Screening results deposited in PubChem BioAssay by National Center for Advancing Translational Sciences (NCATS).
HepG2 tox: HepG2 cytotoxicity, counter-screen for TGF-b inhibitors | HepG2 CAGA-GFP viability, ATP luminescence, 18 h | 410,000 tested, 0.76% active | Potency, µM (series often up to 46.1 µM), without a hit: at the top dose activity change, negative = cytotoxicity, most hits filed as cytotoxic
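HepG2 CAGA-GFP cells (1000/well, DMEM with 1% FBS) received compound, then TGF-beta at 500 pg/mL final, and were incubated 18 hours at 37 degrees C. Viability was read by CellTiter-Glo luminescence. Media-only wells were set as complete cell-killing and DMSO as no toxicity.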
S2 tox: cell viability loss in ATXN counter-screen; S2 cells (HEK-293 line with an ATXN2-luciferase reporter) viability, CellTiter-Fluor protease fluorescence, 24 h; Potency, µM (top dose mostly 56.7 µM), most hits filed as cytotoxic; 400,000 tested, 0.49% active; AID 651635; note: nearly all actives have a fitted effect of over 40% in size
TGFb inhibitor: inhibitors of TGF-b signaling. HepG2 CAGA-GFP TGF-b/SMAD3 reporter, GFP fluorescence, 18 h; TGF-beta stimulated, 500 pg/mL final. AID 588855. 410,000 tested, 1.2% active. Potency, µM (titrated, usually from 46.1 µM), for the others: at the top dose activity, negative = inhibition, actives largely listed as inhibitors; note: % is set by controls: 0 for no effect and ±100 for the full control effect; nearly all actives have a fitted effect of over 65% in size
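HEPG2 CAGA-GFP reporter cells (1000/well, DMEM with 1% FBS) received compounds, then recombinant TGF-beta at 500 pg/mL final for 18 hours at 37 degrees C. Per-cell GFP summed per well was normalised to unstimulated and stimulated DMSO controls before curve fitting.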
ATXN2 expr inh: inhibitors of ATXN2 expression; AID 1745845; Potency, µM (titrated, usually from 57 µM), for the others: top-dose activity change, negative = inhibition, usual class: inhibitors; 360,000 tested, 0.72% active; HEK-293 ATXN2-luciferase reporter, luminescence, 24 h; note: % is set by controls: 0 for no effect and ±100 for the full control effect; nearly all actives have a fitted effect of over 55% in size
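ATXN2-luciferase reporter cells (luciferase flanked by upstream and downstream ATXN2 gene portions) were treated 24 h at 37 °C with compounds at up to 57 uM. SteadyGlo luminescence gave expression; GF-AFC fluorescence gave viability.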
HT1080 IDH1KD tx: HT-1080 IDH1 knockdown cell toxicity (counter line). Potency, µM (top dose mostly 46.1 µM), for the others: at the top dose activity, negative = toxicity, hits mostly cytotoxic. HT-1080 IDH1 knockdown viability, ATP luminescence, 48 h. 360,000 tested, 2% active;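 note: 0% = DMSO wells and -100% = cell-free medium wells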
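After a 2 h attachment period, IDH1KD HT-1080 cells took pin-transferred compound for 48 h at 37 °C; ATP-based luminescence after 10 min room-temperature reagent incubation reported viability.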
HT1080NT lethal: kills 2HG-producing HT-1080-NT fibrosarcoma cells; HT-1080-NT fibrosarcoma viability, CellTiter-Glo ATP luminescence, 48 h; Potency, µM (titrated, usually from 46.1 µM), without a hit: at the top dose activity, negative = less viability, actives largely listed as cytotoxic; 360,000 tested, 1.6% active; AID 686970;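 note: NT is the 2HG producing partner of a matched IDH1 knockdown line; 0% = DMSO-treated cells and -100% = media-only wells without cells; nearly all actives have a fitted effect of over 55% in size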
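750 cells/well, RPMI + 5% FBS; 2 h settle, compound pin-transfer, 48 h at 37 degrees C. CellTiter-Glo 10 min RT, luminescence. Normalized to DMSO and media-only wells.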
Starred values were filed as active, the others as inactive; i = inactive; u = inconclusive; x = no result given; ! = a repeat was not active; [ ] = remark or other dose. An excerpt weighted towards active compounds, which were near 3.8% of everything screened. Calls come from the whole dose curve; as a rule, active = well fitted curve in the direction sought with a large enough effect; inconclusive = small, poorly fitted or top-dose-only effect, or another doubt; inactive = no such curve, though single readings can be large; an effect the other way counts as inactive or inconclusive. Potency is the fitted concentration of half-maximal effect.

SMILES | HepG2 tox | S2 tox | TGFb inhibitor | ATXN2 expr inh | HT1080 IDH1KD tx | HT1080NT lethal
CCc1ccc(NC(=O)c2ccc3c(c2)nnn3CC)cc1 | 8% | i | 27% | 20% | x | x
Cc1nn(-c2ccc(F)cc2)c(-n2cccc2)c1C(=O)NCCCN1CCN(c2cccc(Cl)c2)CC1 | 18µM* | u | 11µM* | u | x | x
CC(C)CN1CCC(=O)N(C(CSc2ccc(Br)cc2)Cc2ccccc2)CC1 (stereo not drawn) | 6% | x | -10% | x | x | x
CCOc1ccc(NC(=O)CSc2cn(CCNC(=O)c3ccccc3F)c3ccccc23)cc1 | -26% | i | u | 0% | x | x
O=C(CCN1C(=O)/C(=C/c2ccccc2Cl)SC1=S)Nc1cccnc1 | 2% | i | 8% | x | -14% | -3%
O=c1c2c(nc3c(-c4ccc(Cl)cc4)c[nH]n13)CCCC2 | -22% | u | u | 16µM* | 7.1µM* | u
CCOC(=O)c1cccc(NC(=O)Nc2ccc3c(c2)N(C)C(=O)c2ccccc2S3)c1 | -18% | x | u | x | x | x
COc1cccc(C(=O)NCCCNC(=O)c2cccc(OC)c2)c1 | 6% | i | 5% | 7% | 3% | -1%
CCN1CCN(Cc2ccc(NC(=O)c3ccc(C)c(NC(=O)C(=O)c4c[nH]c5ccccc45)c3)cc2C(F)(F)F)CC1 | 16µM*! | 14µM* | 18µM* | 14µM*! | 15µM* | 16µM*
CC(=O)O[C@H]1C(=O)[C@@]2(C)C([C@H](OC(=O)c3ccccc3)[C@]3(O)C[C@H](OC(=O)[C@H](O)[C@@H](NC(=O)c4ccccc4)c4ccccc4)C(C)=C1C3(C)C)[C@]1(OC(C)=O)CO[C@@H]1C[C@H]2O (stereo partly drawn) | 0% | u | u | -25% | 0.18µM* | u
CCc1nc2ccc(C(=O)NCc3cc(OC)ccc3OC)cc2nc1CC | 1% | x | 2% | x | x | x
Cc1ccc(S(=O)(=O)/C(=C/Cl)NC(=O)c2ccccc2)cc1 | -2% | u | u | 10µM* | 21µM* | u
O=C(CCl)N(CCCNC(=O)C(F)(F)F)c1ccc([N+](=O)[O-])cc1 | 16µM* | u | u | -23% | 7.3µM* | 21µM*
CCN(CC)CCNC(=S)Nc1ccc2nc(N3CCN(C)CC3)cc(C)c2c1 | -4% | u | 13% | -18% | -20% | u
CCc1ccc(NC(=O)CC2C(=O)OCCN2CC)cc1 (stereo not drawn) | -29% | i | u | 9% | x | x
O=C1CC(c2ccccc2)Cc2[nH]c(=O)c(-c3nc(-c4ccc(Cl)cc4)cs3)cc21 (stereo not drawn) | -1% | x | -2% | x | x | x
CC(=O)Nc1cccc(NC(=O)Cn2cnc3c(oc4ccccc43)c2=O)c1 | -2% | i | 4% | 7% | x | x
CCCN(CCC)CCCNC(=O)Cn1ncc2c3ccccc3n(Cc3ccccc3F)c2c1=O | -22% | 14µM* | -16% | u | x | x
C[C@@H]1CN(Cc2ccc3c(c2)CN(Cc2cccc(O)c2)CCO3)C[C@H](C)O1 | x | i | x | x | x | x
Cc1ccc(C)c(N=Nc2nc3ccccc3n2C)c1 | -54% | u | u | -14% | 7.9µM* | 4µM*
NS(=O)(=O)c1ccc(N=Nc2c[nH]c(=O)c(O)c2)cc1 | -4% | 18µM* | 4% | 4% | -4% | -16%
COc1ccc(NC(=O)CCc2nc3cccnc3n2-c2ccccc2)c(OC)c1 | 3% | i | 6% | 3% | x | x
CC1CCCN(C(=O)N2c3ccccc3Sc3ccccc32)C1 (stereo not drawn) | -14% | i | 4% | 87% | 10µM* | u
CCOCc1cc(CN2CCN(c3ccccc3OC)CC2)c(O)c2ncccc12 | 1.6µM* | x | x | x | x | x
N=c1n(CC(=O)c2ccc(Br)cc2)c2ccccc2n1Cc1ccccc1 | -99% | x | 16µM* | u | -7% | -23%
SMILES | HepG2 tox | S2 tox | TGFb inhibitor | ATXN2 expr inh | HT1080 IDH1KD tx | HT1080NT lethal
CCN(CC)CCn1c(=N)n(CC(O)COc2ccccc2C)c2ccccc21 (stereo not drawn) | -101% | x | x | x | x | x
Cc1ccc(Cn2c(SCc3ccc(C(=O)N4CCCCC4)cc3)nc3ccncc32)cc1 | -33% | x | 11µM* | x | x | x
COc1ccccc1C(=O)NNC(=S)NC(=O)c1cc(OC)c(OC)c(OC)c1 | -19% | i | -8% | u | u | -18%
Cc1c(Cl)cccc1NC(=O)CN1C(=O)COc2ccc(S(=O)(=O)Nc3ccccc3)cc21 | -20% | u | 10µM* | -9% | x | x
O=C(Nc1ncc([N+](=O)[O-])s1)c1ccc2c(c1)OCO2 | -64% | u | u | 2.2µM* | 16µM* | 15µM*
O=C(CCCCn1c(=O)[nH]c2ccsc2c1=O)N1CCN(c2cccc(Cl)c2)CC1 | -24% | u | u | u | x | x
CCN1CCN(c2ccc(S(=O)(=O)N3CCCCC3)cc2NC(=O)/C=C/c2ccc([N+](=O)[O-])cc2)CC1 | -47% | u | -27% | 32µM* | 16µM* | u
COc1ccccc1NC(=O)CSc1ncc2c(n1)-c1ccccc1N(Cc1ccccc1C)S2(=O)=O | 7% | i | 12% | 3% | x | x
Cc1oc(-c2ccc(C(=O)Nc3cccc(C(F)(F)F)c3)cc2)nc1CSc1ccccc1 | -28% | x | u | x | x | x
CCN(CC)c1c([N+](=O)[O-])c(=O)n(C)c2ccccc12 | -12% | i | -8% | -12% | -7% | 1%
CCCN(CCC)CCCNC(=O)c1ccc2c(Cl)c3c(nc2c1)CCC3 | -38% | i | -26% | -30% | 21µM* | u
COc1ccc(-c2nnc(SCC(=O)N(C)C3CCCCC3)o2)cc1OC | -5% | i | 0% | 2% | x | x
CSc1nc(Cl)cc(Nc2ccc(O)cc2)n1 | -8% | u | u | -13% | 13µM* | 16µM*
COc1cccc(-n2c(=O)c3c(C)c(C)sc3n(CC(=O)NCc3ccc(C)cc3)c2=O)c1 | -3% | i | 1% | 4% | x | x
O=C(Nc1cc(Cl)cc(Cl)c1)c1ccc(Cn2c(=O)[nH]c3ccsc3c2=O)cc1 | -37% | 19µM* | u | -24% | 4% | 15%
CCOC(=O)N1CCN(CCC(=O)c2ccc(OC)cc2)CC1 | -100% | u | 11µM* | x | -8% | -14%
CC1CCN(C(=O)C(C)OC(=O)c2ccc(S(C)(=O)=O)c([N+](=O)[O-])c2)CC1 (stereo not drawn) | -77% | x | 10µM* | x | x | x
N#Cc1ccccc1OCC(=O)N1CCN(c2ccccc2)CC1 | 0% | i | 0% | -2% | x | x
Cc1cc(/C=N/n2cnnc2)c(C)n1-c1ccc(OCc2ccc(Cl)cc2Cl)cc1 | -74% | i | 8.9µM* | 16µM* | -24%[9.24 µM] | 23µM*
